Measured values reported in PubChem BioAssay (NCATS).
“And” between values parts separate entries of the source, which are not always exact repeats. Equal entries are not always repeated. Results filed as inconclusive are left out. A call without a number means that no potency is given here. Where a structure was tested more than once in an assay, its records may differ in their call. The source made the active and inactive calls. Unless noted, calls follow the shape of the dose curve; as a rule, active = well fitted curve in the direction sought with a large enough effect; inconclusive = small, poorly fitted or top-dose-only effect, or another doubt; inactive = no such curve, though single readings can be large; an effect the other way counts as inactive or inconclusive.

Columns and labels:
[1] = molecular target: Calcium and integrin-binding protein 1 (Homo sapiens) (UniProt Q99828); experiment: Primary qHTS for Identification of Calcium Integrin Binding Protein 1 (CIB1) Competitor (AID 1508620);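 also: GST tagged CIB1 binding a fluorescein labelled alphaIIb integrin peptide tracer; top concentration of the series differs between compounds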
Calcium and integrin-binding protein 1 (Homo sapiens), sequence (Q99828 whole entry, looked up): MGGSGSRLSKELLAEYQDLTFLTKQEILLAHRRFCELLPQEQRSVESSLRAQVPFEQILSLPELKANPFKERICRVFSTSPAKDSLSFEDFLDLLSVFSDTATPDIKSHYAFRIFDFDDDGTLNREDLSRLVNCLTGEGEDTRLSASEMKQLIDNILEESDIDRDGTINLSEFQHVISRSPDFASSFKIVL
In short: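 CIB1-GST (1 uM final) and compound incubated 15 min at room temperature before adding FITC-alphaIIb peptide tracer (100 nM final). Competition for binding read by fluorescence polarization (ex 480, em 540) after another 15 min at room temperature.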

[2] = Primary qHTS for small molecule stabilizers of the endoplasmic reticulum resident proteome: Secreted ER Calcium Modulated Protein (SERCaMP) assay (AID 1508630); also: potency is read from the fitted curve at half-maximal effect
In short: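 GLuc-SERCaMP-expressing SH-SY5Y cells, pretreated 16 h with compound, are challenged with thapsigargin to empty ER calcium stores; after 4 h, coelenterazine is added directly to the medium and luminescence is imaged.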

[3] = A High-Content qHTS Against Drug Library for the Identification of Small Molecules that Inhibit DYT1 Early Onset Primary Dystonia-Associated Cell Pathology (AID 1645839; calls by dose curve; also: potency is read from the fitted curve at half-maximal effect; as to % pathology change, negative = correction: series mostly up to about 46 µM)
In short: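 In this high-content image screen, delE TorsinA mislocalization in inducible Flp-In 293 cells is scored as %pathology, with cell count serving as the counterscreen. Compound exposure lasts 48 h under tetracycline induction in reduced-serum medium.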

[4] = molecular target: Cytochrome P450 2D6 (Homo sapiens) (UniProt P10635); experiment: Cytochrome P450 family 2 subfamily D member 6 (CYP2D6) small molecule antagonists: luciferase biochemical (cell-free) qHTS assay (AID 1645840; active = well fitted curve in the direction sought with a large enough effect in the repeat runs; an effect the other way counts as inactive or inconclusive; also: nearly all actives have a fitted effect of over 55% in size; also: potency is read from the fitted curve at half-maximal effect)
Cytochrome P450 2D6 (Homo sapiens), sequence (P10635 whole entry, looked up): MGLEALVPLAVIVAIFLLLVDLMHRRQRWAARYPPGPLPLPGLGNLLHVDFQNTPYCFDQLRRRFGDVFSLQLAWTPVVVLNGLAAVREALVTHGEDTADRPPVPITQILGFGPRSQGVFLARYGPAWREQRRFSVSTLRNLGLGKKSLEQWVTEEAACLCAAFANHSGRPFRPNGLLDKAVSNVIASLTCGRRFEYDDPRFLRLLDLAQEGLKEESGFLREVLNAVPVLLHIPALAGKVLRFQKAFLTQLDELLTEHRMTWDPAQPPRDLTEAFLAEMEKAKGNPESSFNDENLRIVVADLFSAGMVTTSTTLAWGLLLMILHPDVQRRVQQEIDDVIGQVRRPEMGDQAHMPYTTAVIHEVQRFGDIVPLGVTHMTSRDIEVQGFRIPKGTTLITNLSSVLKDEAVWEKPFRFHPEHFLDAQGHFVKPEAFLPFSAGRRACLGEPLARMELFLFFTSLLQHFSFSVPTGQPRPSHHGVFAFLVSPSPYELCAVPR
In short: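 P450-Glo luminescent screen: recombinant CYP2D6 enzyme–proluciferin substrate mix preincubated with compound 10 min at room temperature, then NADPH regeneration added for 1 h at room temperature. Detection reagent added for 20 min; luciferin light read as relative luminescence units.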

[5] = molecular target: Cytochrome P450 3A4 (Homo sapiens) (UniProt P08684); experiment: Cytochrome P450 family 3 subfamily A member 4 (CYP3A4) small molecule antagonists: luciferase qHTS assay (AID 1645841; active = well fitted curve in the direction sought with a large enough effect in the repeat runs; an effect the other way counts as inactive or inconclusive; also: nearly all actives have a fitted effect of over 45% in size)
Cytochrome P450 3A4 (Homo sapiens), sequence (P08684 whole entry, looked up): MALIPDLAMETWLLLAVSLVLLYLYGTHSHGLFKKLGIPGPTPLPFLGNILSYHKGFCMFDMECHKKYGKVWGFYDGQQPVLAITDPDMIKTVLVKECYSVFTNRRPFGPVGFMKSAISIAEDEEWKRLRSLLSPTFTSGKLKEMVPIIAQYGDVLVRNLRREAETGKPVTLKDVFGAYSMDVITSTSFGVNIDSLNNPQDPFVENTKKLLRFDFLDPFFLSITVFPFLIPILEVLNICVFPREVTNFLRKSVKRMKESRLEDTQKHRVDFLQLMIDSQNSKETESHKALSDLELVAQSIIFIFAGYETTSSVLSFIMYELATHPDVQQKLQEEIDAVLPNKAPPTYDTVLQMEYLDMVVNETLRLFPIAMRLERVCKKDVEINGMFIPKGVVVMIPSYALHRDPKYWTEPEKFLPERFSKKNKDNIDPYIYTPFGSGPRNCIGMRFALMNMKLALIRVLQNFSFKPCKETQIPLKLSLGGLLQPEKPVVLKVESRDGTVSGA
In short: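 Luminescent CYP3A4 activity readout: compounds plus enzyme-substrate mix 10 min at room temperature, reaction started with NADPH regenerating system for 1 h, stopped with detection reagent, read after 20 min. Ketoconazole served as control.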

[6] = molecular target: Cytochrome P450 2C9 (Homo sapiens) (UniProt P11712); experiment: Cytochrome P450 family 2 subfamily C member 9 (CYP2C9) small molecule antagonists: luciferase biochemical (cell-free) qHTS assay (AID 1645842; active = well fitted curve in the direction sought with a large enough effect in the repeat runs; an effect the other way counts as inactive or inconclusive; also: nearly all actives have a fitted effect of over 55% in size; also: potency is read from the fitted curve at half-maximal effect)
Cytochrome P450 2C9 (Homo sapiens), sequence (P11712 whole entry, looked up): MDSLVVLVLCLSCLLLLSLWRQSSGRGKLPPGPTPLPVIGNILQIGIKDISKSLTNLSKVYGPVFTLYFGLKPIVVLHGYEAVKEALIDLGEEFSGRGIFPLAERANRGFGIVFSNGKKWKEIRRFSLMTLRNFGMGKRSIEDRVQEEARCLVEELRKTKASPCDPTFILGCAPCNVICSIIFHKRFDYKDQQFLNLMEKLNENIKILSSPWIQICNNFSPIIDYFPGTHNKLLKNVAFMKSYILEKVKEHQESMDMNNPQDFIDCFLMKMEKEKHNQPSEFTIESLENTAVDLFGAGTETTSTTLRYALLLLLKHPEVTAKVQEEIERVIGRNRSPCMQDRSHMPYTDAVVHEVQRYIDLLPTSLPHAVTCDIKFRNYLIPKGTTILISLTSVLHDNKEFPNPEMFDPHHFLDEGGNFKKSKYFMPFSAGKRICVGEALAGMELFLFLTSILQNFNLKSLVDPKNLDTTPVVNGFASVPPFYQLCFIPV
In short: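 Luminescence, after 20 min with luciferin detection reagent, reflected CYP2C9 turnover during a 1 h NADPH-driven reaction at 37C. Enzyme-substrate mix contained 0.4% bovine serum albumin and was preincubated with compound 10 min at room temperature.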

[7] = Counterscreen qHTS for small molecule stabilizers of the endoplasmic reticulum resident proteome: GLuc-NoTag assay (AID 1508627); also: potency is read from the fitted curve at half-maximal effect
In short: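 Luminescence of Gaussia luciferase secreted into the medium (coelenterazine, 0.07x final, unlysed cells) was the read-out. Human SH-SY5Y neuroblastoma cells constitutively secreting untagged GLuc received compound for 19 h, then 100 nM thapsigargin for 4 h.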

[8] = Confirmatory qHTS for small molecule stabilizers of the endoplasmic reticulum resident proteome: Secreted ER Calcium Modulated Protein (SERCaMP) assay (AID 1508628); also: nearly all actives have a fitted effect of over 40% in size; also: potency is read from the fitted curve at half-maximal effect
In short: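 We seeded SH-SY5Y-GLuc-SERCaMP cells, added compounds (three concentrations in the primary run, eleven up to 76.6 uM in confirmation), incubated 16 h, depleted ER calcium with thapsigargin, and read luciferase 4 h later.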

[9] = Cell Viability qHTS for small molecule stabilizers of the endoplasmic reticulum resident proteome (AID 1508629); conditions: cell viability counter-screen, 100 nM thapsigargin for final 4 h;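 also: compound exposure about 46 h in total before the viability read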; also: potency is read from the fitted curve at half-maximal effect;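 as to max response: human SH-SY5Y neuroblastoma cells carrying the GLuc-SERCaMP reporter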

CC(=O)O[C@H]1C(=O)[C@@]2(C)C([C@H](OC(=O)c3ccccc3)[C@]3(O)C[C@H](OC(=O)[C@H](O)[C@@H](NC(=O)c4ccccc4)c4ccccc4)C(C)=C1C3(C)C)[C@]1(OC(C)=O)CO[C@@H]1C[C@@H]2O (stereo partly specified)
Potency [1]: inactive | Potency [2]: inactive

N[C@@H](Cc1cc(I)c(Oc2cc(I)c(O)c(I)c2)c(I)c1)C(=O)O
Potency [1]: inactive | Potency [2]: inactive and 749 nM (active) | Potency [3]: inactive | Potency [4]: inactive

O=C(OC1C[C@H]2CC[C@@H](C1)[N+]21CCCC1)C(O)(c1ccccc1)c1ccccc1 (stereo partly specified)
Potency [1]: inactive | Potency [2]: inactive | Potency [3]: inactive | Potency [4]: 6.17 µM (active) | outcome [5]: inactive | Potency [6]: inactive

CN(c1nccc(=O)[nH]1)C1CCN(c2nc3ccccc3n2Cc2ccc(F)cc2)CC1
Potency [1]: inactive | Potency [2]: inactive | Potency [3]: inactive | Potency [4]: 12.3 µM (active)

NS(=O)(=O)c1cc(C(=O)O)c(NCc2ccco2)cc1Cl
Potency [1]: inactive | Potency [2]: inactive | Potency [3]: inactive

CCN(CCO)CCCC(C)Nc1ccnc2cc(Cl)ccc12 (stereo unspecified)
Potency [1]: inactive | Potency [2]: inactive | % pathology change, negative = correction [3]: -8.74% [at 4.63 µM] (inactive)

O=C(O)c1cccc(-c2noc(-c3ccccc3F)n2)c1
Potency [1]: inactive | Potency [7]: inactive | Potency [8]: inactive | Potency [3]: inactive | Potency [4]: 1.55 µM (active) | Potency [6]: 1.55 µM (active)

Clc1ccc(C(Cn2ccnc2)OCc2c(Cl)cccc2Cl)c(Cl)c1 (stereo unspecified)
Potency [1]: inactive | Potency [2]: inactive

CC1(C)CCC(C)(C)c2cc(NC(=O)c3ccc(C(=O)O)cc3)ccc21
Potency [1]: inactive | Potency [7]: inactive | Potency [2]: inactive | Potency [4]: inactive | Potency [6]: inactive

CCOC(=O)C1=C[C@@H](OC(CC)CC)[C@H](NC(C)=O)[C@@H](N)C1
Potency [1]: inactive | Potency [2]: inactive

O=P(O)(O)C(O)(Cn1ccnc1)P(=O)(O)O
Potency [1]: inactive | Potency [2]: inactive

OC(CN1CCN(c2cccc(Cl)c2)CC1)C(c1ccccc1)c1ccccc1 (stereo unspecified)
Potency [1]: inactive | Potency [2]: inactive

COC(=O)N[C@H](C(=O)N[C@@H](Cc1ccccc1)[C@@H](O)CN(Cc1ccc(-c2ccccn2)cc1)NC(=O)[C@@H](NC(=O)OC)C(C)(C)C)C(C)(C)C
Potency [1]: inactive | Potency [2]: inactive | Potency [3]: inactive

O=C(O)c1cn(-c2ccc(F)cc2)c2cc(N3CCNCC3)c(F)cc2c1=O
Potency [1]: inactive | Potency [7]: inactive | max response [9]: 19.2% (inactive) and 20.4% (inactive) | Potency [2]: inactive | Potency [3]: inactive | Potency [4]: inactive | outcome [5]: inactive | Potency [6]: inactive

CCCCCCCCCCCCCCCCCCCCCCO
Potency [1]: inactive | Potency [2]: inactive

Cc1ccc(C)c(OCCCC(C)(C)C(=O)O)c1
Potency [1]: inactive | Potency [2]: inactive | Potency [3]: inactive | Potency [4]: inactive | outcome [5]: inactive

COC(=O)C1=C(C)NC(C)=C(C(=O)OCCCN2CCC(c3ccccc3)(c3ccccc3)CC2)C1c1cccc([N+](=O)[O-])c1 (stereo unspecified)
Potency [1]: inactive | Potency [7]: 39.8 µM (active) | Potency [9]: 28.2 µM (active) | Potency [2]: inactive

CN(C)CCc1c[nH]c2ccc(Cn3cncn3)cc12
Potency [1]: inactive | Potency [2]: inactive

COC(=O)C1=C(C)NC(C)=C(C(=O)OC(C)C)C1c1cccc2nonc12 (stereo unspecified)
Potency [1]: inactive | Potency [2]: inactive

Nc1ccc(S(N)(=O)=O)cc1
Potency [1]: inactive | Potency [2]: inactive | Potency [3]: inactive

CN(C)c1ccc(O)c2c1C[C@H]1C[C@H]3[C@H](N(C)C)C(=O)C(C(N)=O)=C(O)[C@@]3(O)C(=O)C1=C2O
Potency [1]: inactive | Potency [7]: inactive | Potency [8]: inactive | max response [9]: 11.6% (inactive) | Potency [2]: inactive and 31.6 µM (active) | Potency [4]: inactive | outcome [5]: inactive | Potency [6]: inactive

O=C1c2ccccc2-c2n[nH]c3cccc1c23
Potency [1]: inactive | Potency [2]: inactive

O=C1CCc2ccc(OCCCCN3CCN(c4cccc(Cl)c4Cl)CC3)cc2N1
Potency [1]: inactive | Potency [2]: inactive

CCN(CC)CCOc1ccc(Nc2ncc3cc(-c4c(Cl)cccc4Cl)c(=O)n(C)c3n2)cc1
Potency [1]: inactive | Potency [2]: inactive

Oc1ccc(OCc2ccccc2)cc1
Potency [1]: inactive | Potency [2]: inactive | Potency [3]: inactive | Potency [4]: 15.5 µM (active)

CNC[C@@H](O)[C@@H](O)[C@H](O)[C@H](O)CO
Potency [1]: inactive | Potency [2]: inactive

Cc1c(C(=O)NN2CCCCC2)nn(-c2ccc(Cl)cc2Cl)c1-c1ccc(Cl)cc1
Potency [1]: inactive | Potency [2]: inactive

Cc1cc(O)c2c(c1)C(=O)c1cc(O)cc(O)c1C2=O
Potency [1]: inactive | Potency [8]: 14.1 µM (active)

Nc1cc(C(Cl)=C(Cl)Cl)c(S(N)(=O)=O)cc1S(N)(=O)=O
Potency [1]: inactive | Potency [2]: inactive | Potency [3]: inactive | Potency [4]: inactive

C[C@H](Cn1cnc2c(N)ncnc21)OCP(=O)(O)O
Potency [1]: inactive | Potency [2]: inactive

CCC[C@@H]1C[C@@H](C(=O)N[C@@H]([C@H]2O[C@H](SC)[C@H](O)[C@@H](O)[C@H]2O)[C@@H](C)O)N(C)C1
Potency [1]: inactive | Potency [2]: inactive | Potency [3]: inactive | Potency [4]: inactive | outcome [5]: inactive | Potency [6]: inactive

COc1cc(Nc2c(C#N)cnc3cc(OCCCN4CCN(C)CC4)c(OC)cc23)c(Cl)cc1Cl
Potency [1]: inactive | Potency [2]: inactive | Potency [3]: 10 µM (active) | Potency [4]: inactive | outcome [5]: inactive | Potency [6]: inactive

CC(C)c1ccc2c(c1)c(SC(C)(C)C)c(CC(C)(C)C(=O)O)n2Cc1ccc(Cl)cc1
Potency [1]: inactive | Potency [2]: inactive

Nc1cccc2c1CN(C1CCC(=O)NC1=O)C2=O (stereo unspecified)
Potency [1]: inactive | Potency [2]: inactive | Potency [3]: inactive

C[Se]CCC(N)C(=O)O (stereo unspecified)
Potency [1]: inactive | Potency [2]: inactive

O=C1NC(=O)C(c2ccccc2[N+](=O)[O-])=C1Nc1ccc(O)c(Cl)c1
Potency [1]: inactive | Potency [2]: inactive

CN1CCC(=C2c3ccccc3CCc3sccc32)CC1
Potency [1]: inactive | Potency [7]: inactive | Potency [8]: 25.1 µM (active) | Potency [4]: 1.1 µM (active) | Potency [6]: inactive
